Screening results: PubChem, National Center for Advancing Translational Sciences (NCATS)
Six1-Eya2 inh – inhibitors of human Six1/Eya2 interaction | Q15475+O00167 | AlphaScreen GST-Six1/His-Eya2 binding, biochemical; active compounds read low | activity change, % (no concentration beside the values) | 0.56% of 360,000 active | AID 651725; in the data active = activity change below about -65%; inconclusive = mostly about -30% to -63%
Target sequence (O00167 whole entry, looked up): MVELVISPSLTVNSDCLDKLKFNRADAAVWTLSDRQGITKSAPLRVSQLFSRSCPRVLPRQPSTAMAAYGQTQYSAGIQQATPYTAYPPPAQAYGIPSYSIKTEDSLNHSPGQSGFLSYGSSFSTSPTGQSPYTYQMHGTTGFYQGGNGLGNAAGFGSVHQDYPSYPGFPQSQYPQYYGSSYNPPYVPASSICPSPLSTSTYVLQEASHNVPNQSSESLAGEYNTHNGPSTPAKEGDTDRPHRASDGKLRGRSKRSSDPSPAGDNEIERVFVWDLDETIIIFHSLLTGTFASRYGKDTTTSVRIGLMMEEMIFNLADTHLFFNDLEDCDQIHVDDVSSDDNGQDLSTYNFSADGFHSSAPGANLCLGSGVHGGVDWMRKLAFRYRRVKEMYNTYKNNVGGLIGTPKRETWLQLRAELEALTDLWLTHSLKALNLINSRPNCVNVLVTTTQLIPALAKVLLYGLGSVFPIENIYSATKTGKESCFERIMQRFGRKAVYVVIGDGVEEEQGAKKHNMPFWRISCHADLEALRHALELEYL
Target sequence (Q15475 whole entry, looked up): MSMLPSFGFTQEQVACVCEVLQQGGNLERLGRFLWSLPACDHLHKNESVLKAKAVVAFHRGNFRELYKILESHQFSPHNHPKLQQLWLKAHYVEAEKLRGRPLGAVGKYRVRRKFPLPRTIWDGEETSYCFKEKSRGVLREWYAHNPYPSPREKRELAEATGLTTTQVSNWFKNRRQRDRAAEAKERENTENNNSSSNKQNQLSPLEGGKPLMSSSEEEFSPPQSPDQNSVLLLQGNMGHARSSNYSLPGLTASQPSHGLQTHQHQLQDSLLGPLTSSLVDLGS
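GST-Six1 + His-Eya2 (5X stock: 250/500 nM); Tris pH 8.0, 300 mM NaCl, 0.05% BSA, 0.02% Tween 20; GSH donor/Ni acceptor beads; 1 h 37 °C dark; AlphaScreen readout.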
p53 reactivation – mutant p53 re-activation in reporter cells | H1299 p53-A138V BP100-luciferase reporter, luminescence, 24 h | 0.063% of 320,000 active | AID 504706 | Potency, µM (highest dose often 92.2 µM), hits mostly activators; also: nearly all actives have a fitted effect of over 45% in size
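H1299 (p53-null), stable ts p53-A138V + BP100-Luc; 1000 cells/well, Opti-MEM/10% FBS; cpd 4 pt, 1:5; 24 h, 37 deg C, 5% CO2; detection reagent 10 min RT; luminescence.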
CtBP-E1A inh – inhibitors of CtBP/E1A interaction; activity change, % (no concentration beside the values); 0.49% of 340,000 active; AlphaScreen GST-E1A/His-CtBP binding, 1536-well; active compounds read low; in the data active = activity change below about -65%; inconclusive = mostly about -30% to -63%
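In 5 uL wells, 23 nL compound meets equimolar GST-E1A and His-CtBP (5X stock 125 nM each) for 2 h, 37 °C. Beads (5X, 50 ug/mL) then 1 h, 37 °C, dark.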
Gal4-VP16 FLuc – Gal4-VP16 reporter inhibition counter-screen; Drosophila S2 Gal4-VP16 UAS-luciferase, luminescence, 20 h; Potency, µM (highest dose often 53.6 µM), actives largely listed as inhibitors; 3.5% of 310,000 active;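 also: Gal4-VP16 expression switched on by copper sulfate through the metallothionein promoter; nearly all actives have a fitted effect of over 50% in size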
RORgamma inh – inhibitors of mouse ROR gamma transcriptional activity | 5.4% of 310,000 active | Drosophila S2 Gal4-RORgamma UAS-luciferase reporter, 20 h | AID 2551 | Potency, µM (top dose mostly 53.6 µM), usual class: inhibitors | P51450; also: nearly all actives have a fitted effect of over 60% in size
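In this cell-based reporter format, copper sulfate (700 uM final) drives Gal4–ROR gamma fusion expression from a metallothionein promoter in Drosophila Schneider cells; compounds preincubated 1 hr, reporter read after 20 hr at ambient temperature.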
Hits are given with their value; . = inactive; ? = inconclusive; / = no result given; [ ] = dose if it differs, or a comment. In the library only some 5.4% were active in any assay of this set; here they are far more common. Unless noted, calls follow the shape of the dose curve; as a rule, active = well fitted curve in the direction sought with a large enough effect; inconclusive = small, poorly fitted or top-dose-only effect, or another doubt; inactive = no such curve, though single readings can be large; an effect the other way counts as inactive or inconclusive.

SMILES	Six1-Eya2 inh	p53 reactivation	CtBP-E1A inh	Gal4-VP16 FLuc	RORgamma inh
CCOC(=O)COc1ccc(/C=C/[N+](=O)[O-])c(OCC(=O)OCC)c1	.	.	.	?	?
Cc1cc(C)c2sc(NNC(=O)C3COc4ccccc4O3)nc2c1 (stereo not drawn)	.	.	.	18µM	2.8µM
COc1ccc(S(=O)(=O)NC(C)C(=O)N2CCCC2)cc1C (stereo not drawn)	.	.	.	.	?
O=C(NC(Cc1ccccc1)C(=O)N1CCCCC1)c1ccccc1 (stereo not drawn)	.	.	.	/	/
CN(C)C(CNc1ncnc2sccc12)c1ccccc1 (stereo not drawn)	.	.	.	.	.
COc1ccc(/C=N/Nc2nccnc2Cl)cc1	.	.	.	?	?
Nc1nonc1C(=O)NCCNCc1cc(Br)ccc1OCc1ccccc1F	.	.	.	4µM	?
Cc1cc(C)c(/C=N/NC(=O)c2nnn(-c3nonc3N)c2CN2CCC(C)CC2)c(C)c1	.	.	.	?	?
CC1=C(CC(=O)c2ccc(Cl)cc2)C(=O)c2ccccc2C1=O	?	.	?	.	.
NNC(=O)COc1ccc(-c2n[nH]c(C(F)(F)F)c2-c2ccc(Br)cc2)c(O)c1	.	.	.	?	?
CCc1nc2c(OCc3cc(Cl)cc(Cl)c3)cccn2c1N(C)C(=O)c1ccc(OC)cc1	.	/	.	/	/
O=[N+]([O-])c1cc2c(cc1/C=N/n1c(-c3ccccn3)n[nH]c1=S)OCO2	-82.7	.	.	.	.[10 µM]
COc1cc(NC(=S)N2CCC(C(O)(c3ccccc3)c3ccccc3)CC2)cc(OC)c1	.	.	/	?	14µM
CS(=O)(=O)c1ncc(Cl)c(C(=O)Nc2ccc(N3CCOCC3)cc2)n1	.	.	.	3.16µM	3.16µM
O=S1(=O)C=C(Sc2nnc(-c3ccccc3)o2)c2ccccc21	.	.	.	3.16µM	1.78µM
CC(C)[C@H](NS(=O)(=O)c1ccccc1)C(=O)OCC(=O)N1N=C(c2ccc(Cl)cc2)CC1c1ccco1 (stereo partly drawn)	.	.	.	.	.
CCN(CC)S(=O)(=O)c1ccc(N/N=C/c2ccc(O)cc2O)nc1	-94	.	-95	?	14µM
O=C(NNC(=O)c1ccccc1O)c1cccc(Br)c1	.	.	/	.	5.01µM
Cc1cc(C(F)(F)F)c(C#N)c(SCC(=O)Nc2nc3ccccc3s2)n1	.	/	.	.	?
CC(=O)N/C(=C\c1ccccc1)C(=O)OC/C=C/c1ccccc1	.	.	.	.	.
Cc1cc(OCC(=O)OCC(=O)NCc2ccco2)ccc1Cl	.	.	.	/	/
CCN(CC)c1ccc(/C=N/Nc2nc3ccccc3[nH]2)cc1	.	?	/	4µM	3.2µM
COc1ccc(N2C(=O)C(Cl)=C(Oc3cccc(OC)c3)C2=O)cc1	.	.	.	?	11.2µM
COc1ccc(/C=C/c2nc3ccccc3c(=O)o2)cc1	.	.	.	7.9µM	4.5µM
CC(C)C[C@H](N)c1nnc(S(=O)(=O)Cc2ccc(F)cc2)o1	.	.	.	14µM	.
SMILES	Six1-Eya2 inh	p53 reactivation	CtBP-E1A inh	Gal4-VP16 FLuc	RORgamma inh
CCCC(=O)O[C@]1(C(=O)COC(C)=O)CC[C@H]2C3C[C@H](F)C4=CC(=O)C=CC4(C)[C@@]3(F)[C@@H](O)CC21C (stereo partly drawn)	/	/	/	.	.
CN1CCN(c2nc(-c3ccc(Cl)cc3)nc3ccccc23)CC1	.	.	.	.	.
CC(c1ccccc1)N1CC(C(=O)N2CCCC(C(N)=O)C2)CC1=O (stereo not drawn)	.	.	/	/	/
Cc1cccc(C(=O)NNC2=C(C(=O)C(F)(F)F)CCC2)c1O	.	?	.	10µM	6.3µM
Cc1scc(C(=O)NNC(=S)NCC2CCCO2)c1-c1ccccc1 (stereo not drawn)	.	.	.	.	7.9µM
NCC1CCC(N)C(O[C@@H]2C(O)[C@H](O[C@H]3OC(CO)C(O)C(N)C3O)[C@@H](N)C[C@H]2N)O1 (stereo partly drawn)	/	/	/	.	.
O=C(NC1=NCCS1)c1cccc2ccccc12	.	.	.	.[10 µM]	11µM
O=C(/C=C/c1ccc(F)cc1)NC(=S)N1CCCCC1c1cccnc1 (stereo not drawn)	.	.	.	?	5µM
Cc1cccc(-c2nsc(SCC(=O)N3CCCC3)n2)c1	.	.	.	?	7.1µM
CCCCC(=O)NC(=S)NNC(=O)CC	.	.	.	.	7.9µM
O=c1c2ccc(Cl)cc2[nH]c(=S)n1Cc1cccnc1	.	.	.	?	5.01µM
CC(C)c1ccc(/C=N/n2c(-c3ccccc3)n[nH]c2=S)cc1	.	.	/	3.2µM	4µM
C=CCOc1c(Br)cc(/C=N/n2c(CC)n[nH]c2=S)cc1Br	.	.	.	7.9µM	7.9µM
CCN(CC)C(=O)c1cccc(NC(=O)c2cc(-c3ccccn3)nc3ccccc23)c1	.	.	.	/	/
Cc1c(O)ccc(C(=O)COc2ccccc2F)c1O	.	.	.	.	.
CCOc1ccc(C(=O)OCC(=O)Nc2cccnc2Cl)cc1OCC	.	.	.	/	/
COc1ccc(C(=O)CSc2nnc3ccc(-c4ccccn4)nn23)cc1	.	.	.	.[10 µM]	.
COc1ccc(-n2c(C)cc(C(=O)CN3C(=O)c4ccccc4C3=O)c2C)cc1	.	?	.	.	?
c1ccc(Nc2nc(N3CCOCC3)nc(N3CCOCC3)n2)cc1	.	.	.	.	.
CC(=NNC(=O)c1ccncc1)c1cccc(Br)c1	.	/	.	/	/
Cc1cccc(NC(=S)NCC23C=CC(O2)C2C(=O)N(c4ccc(Cl)cc4)C(=O)C23)c1 (stereo not drawn)	.	.	.	?	.[10 µM]
CCC1(C)Cc2ccccc2C(=S)N1 (stereo not drawn)	.	.	.	?	8.91µM
O=[N+]([O-])c1ccc(NN=Cc2ccc(O)cc2O)nc1	-69	/	-74	/	/
COCCn1cnc2c1-c1ccc(OC)c(c1)OC/C=C\COc1cccc-2c1	/	/	/	.	.
COc1ccccc1NC(=S)N=Nc1c(O)[nH]c2ccc(Br)cc12	.	.	/	5.6µM	2µM
SMILES	Six1-Eya2 inh	p53 reactivation	CtBP-E1A inh	Gal4-VP16 FLuc	RORgamma inh
O=S(O)CO	/	/	/	.	.
COc1cccc(-c2cc3c(=O)n(-c4ccccc4)c(=S)[nH]c3s2)c1	.	.	.	2.5µM	0.89µM
CCCC(=O)N1CCOCC1c1cc(C(=O)Nc2ccccc2)no1 (stereo not drawn)	.	/	.	/	/
CCCc1nnc(NC(=O)c2nc(S(=O)(=O)Cc3cccc(C)c3)ncc2Cl)s1	?	.	.	?	?
C[C@@H](NC(=O)c1nc[nH]c1C(=O)NCC(=O)OC(C)(C)C)c1ccccc1	.	/	.	?	10µM
CCOC(=O)N1CCN(c2ccncc2S(=O)(=O)N2CCCCC2)CC1	.	.	.	.	.
C#CCOCCOCCOCCNc1nc(N2CCN(C(=O)[C@H](Cc3cc4ccccc4[nH]3)n3cc([C@@H](N)CC(C)C)nn3)CC2)nc(N2CCN(C(=O)[C@H](Cc3cc4ccccc4[nH]3)n3cc([C@@H](N)CC(C)C)nn3)CC2)n1	.	.	.	15.8µM	?
